Hits are enriched below; roughly 13% of the tested compounds scored in any of these assays.
Shiga toxin inh = inhibitors of Shiga toxin in Vero cells. Vero cells, Shiga toxin protein synthesis inhibition reporter. AID 2315. 9.2% of 290,000 active. inhibition, % at 38.7 µM; in the data active = inhibition mostly above about 28%, no sharp cut-off; inactive = mostly below about 43%; note: 0% is about no effect
Lassa entry inh = blocks Lassa virus binding to or entry into cells | Lassa virus pseudotype entry inhibition, cell reporter | Potency, µM (top dose mostly 37.9 µM), without a hit: at the top dose activity change, negative = inhibition, actives largely listed as inhibitors | 1.2% of 300,000 active; calls by dose curve; tested in HEK293 cells; note: potency is the fitted concentration of half-maximal effect; % is set by controls: 0 for no effect and ±100 for the full control effect; nearly all actives have a fitted effect of over 50% in size
CHX counter = counter-screen for Shiga toxin inhibitors: cycloheximide protein synthesis inhibition; cell reporter, cycloheximide protein synthesis inhibition counterscreen; max response, %; 12% of 300,000 active; in the data active = max response mostly above about 13%, no sharp cut-off; inactive = mostly below about 14%; note: read at 38.3 µM for the half of the compounds with a filed dose; 0% is about no effect
MARV entry inh = Marburg virus entry inhibition | 1.8% of 300,000 active | Marburg virus pseudotyped entry inhibition, cell reporter | Potency, µM (highest dose often 37.8 µM), for inactives: top-dose activity change, negative = inhibition, usual class: inhibitors; calls by dose curve; tested in HEK293 cells; note: potency is the fitted concentration of half-maximal effect; % is set by controls: 0 for no effect and ±100 for the full control effect
FMDV antiviral = blocks foot and mouth disease virus; FMDV antiviral cell-based qHTS; Potency, µM (top dose mostly 57.9 µM), for inactives: at the top dose activity change, negative = inhibition, most hits filed as inhibitors; 1.2% of 410,000 active; calls by dose curve; tested in HEK293T cells; note: read-out not given here; potency is the fitted concentration of half-maximal effect; % is set by controls: 0 for no effect and ±100 for the full control effect; nearly all actives have a fitted effect of over 45% in size
HCV inh = blocks hepatitis C virus; Potency, µM (series often up to 41.8 µM), for inactives: top-dose activity change, negative = inhibition, usual class: inhibitors; 3.4% of 340,000 active; Huh7.5.1 HCVcc-Cre infection, luciferase reporter, 44 h; active = well fitted inhibition curve with a large enough effect; inconclusive = small, poorly fitted or top-dose-only effect, or another doubt; inactive = no such curve, though single readings can be large or run the other way; note: potency is the fitted concentration of half-maximal effect; % is set by controls: 0 for no effect and ±100 for the full control effect
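After 44 h co-culture of compound, cells and HCVcc-Cre (~0.5 moi), substrate is added for 15 min at room temperature and luciferase measured over 15 sec. Cells were seeded at 1,000/well and pre-cultured 4 h.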
* hit, by the source's call; ! = a repeat was not active; [ ] = dose if it differs, or a comment.

What do the screens show for `O=C(COC(=O)/C=C/c1ccc(F)cc1)Nc1cccc(S(=O)(=O)N2CCCC2)c1`?
Shiga toxin inh: 5; CHX counter: -5; FMDV antiviral: 5%; HCV inh: -13%

How did Cc1cc(-c2ccccc2)nc(N2CCC(C(=O)NCc3ccccc3Cl)CC2)n1 do in these assays?
Shiga toxin inh: 54*; CHX counter: 27*; HCV inh: 3%

What do the screens show for `CCOC(=O)c1c(NC(=O)CNCCO)sc(C)c1C`?
Shiga toxin inh: -17; Lassa entry inh: 3%; CHX counter: -9; MARV entry inh: 23%; FMDV antiviral: 0%; HCV inh: inconclusive

Results for COc1ccc(N=C2S/C(=C\c3ccc(Cl)c([N+](=O)[O-])c3)C(=O)N2CCN(C)C)cc1 ?
Shiga toxin inh: 21; CHX counter: -2; FMDV antiviral: 28µM*; HCV inh: inconclusive

Results for c1ccc(-c2noc(C3CCCCC3)n2)nc1 ?
Shiga toxin inh: 66*; Lassa entry inh: inconclusive; CHX counter: 32*; MARV entry inh: -19%; FMDV antiviral: 11%; HCV inh: -16%

How did Cc1ccccc1OCCOC(=O)c1cc(S(=O)(=O)N2CCOCC2)ccc1C do in these assays?
FMDV antiviral: -27%

Results for Cc1cc(/C=N/NC(=O)c2cccc(F)c2)c(C)n1-c1ccccc1 ?
Shiga toxin inh: 50; CHX counter: 25; FMDV antiviral: -38%; HCV inh: inconclusive

What do the screens show for `Cc1cc(C(F)(F)F)n2nc(-c3cccs3)cc2n1`?
Shiga toxin inh: 39*; Lassa entry inh: 0%; CHX counter: 31*; MARV entry inh: inconclusive; FMDV antiviral: 13%; HCV inh: 9%

How did O=C(CSc1ccc(-c2cccs2)nn1)N1CCCCC1 do in these assays?
Shiga toxin inh: 52*; Lassa entry inh: 19%; CHX counter: 46*; MARV entry inh: inconclusive; FMDV antiviral: 44%; HCV inh: -11%

Results for O=C(c1ccco1)N1N=C(c2cccs2)CC1c1ccccc1O (stereo not given) ?
Shiga toxin inh: -3; Lassa entry inh: -4%; CHX counter: -1; MARV entry inh: -27%; FMDV antiviral: inconclusive; HCV inh: -1%

What do the screens show for `C#CCNC(=O)/C=C/c1ccc(OC)cc1`?
Shiga toxin inh: 59*; Lassa entry inh: 6%; CHX counter: 40*; MARV entry inh: 28%; FMDV antiviral: 34%; HCV inh: 1%

How did CCn1c(COc2cccc(OC)c2)nnc1SCC(=O)NC1CCCC1 do in these assays?
Shiga toxin inh: -9; Lassa entry inh: 0%; CHX counter: 36*; MARV entry inh: -21%[46.1 µM]; FMDV antiviral: -4%; HCV inh: -6%

Results for C/C=C/c1ccc(OCCCCn2cncn2)c(OC)c1 ?
Shiga toxin inh: 54*; Lassa entry inh: 3%; CHX counter: 34*; MARV entry inh: -7%; FMDV antiviral: 45%; HCV inh: -1%

Results for COc1ccccc1N(C)S(=O)(=O)c1ccc(Cl)c(C(=O)NCc2ccco2)c1 ?
Lassa entry inh: -12%; MARV entry inh: inconclusive; FMDV antiviral: -18%; HCV inh: -7%

What do the screens show for `CCOC(=O)C1=NN(c2ccccc2)C(=O)/C1=C\c1ccc(N(C)C)cc1`?
Shiga toxin inh: 10; Lassa entry inh: -1%; CHX counter: -2; MARV entry inh: -3%; FMDV antiviral: 18µM*; HCV inh: 11%

Results for COc1ccccc1C(=O)Nc1ccncc1 ?
Lassa entry inh: 22%[46.1 µM]; CHX counter: -4; MARV entry inh: -13%[46.1 µM]; FMDV antiviral: -4%; HCV inh: 7%

What do the screens show for `Cc1ccc(S(=O)(=O)NCN2C(=O)c3ccccc3C2=O)cc1`?
FMDV antiviral: -2%

Results for O=c1[nH]c2ccccc2n1CCCN1CCC(n2c(=O)[nH]c3cc(Cl)ccc32)CC1 ?
Shiga toxin inh: 13; Lassa entry inh: inconclusive; CHX counter: 4; MARV entry inh: 11µM*!; FMDV antiviral: inconclusive; HCV inh: inconclusive

How did CCN(CCCNC(=O)CC(C(=O)N1CCc2ccccc21)n1ccnc1)c1cccc(C)c1 (stereo not given) do in these assays?
Shiga toxin inh: -9; Lassa entry inh: 8%; CHX counter: -2; MARV entry inh: 1%; FMDV antiviral: inconclusive; HCV inh: -4%

What do the screens show for `CCOC(=O)c1ccc(NC(=O)Nc2ncccc2C)cc1`?
Shiga toxin inh: -2; CHX counter: 8; FMDV antiviral: 30%; HCV inh: -14%

What do the screens show for `O=C(c1ccccc1)c1ccc(N2CCCC2)cc1`?
Shiga toxin inh: 53*; Lassa entry inh: 3%; CHX counter: 24*; MARV entry inh: -2%; FMDV antiviral: 29%; HCV inh: -24%

What do the screens show for `CC(=O)N1CCCc2cc(S(=O)(=O)N3CCCC(C(=O)N4CCN(c5cc(C)ccc5C)CC4)C3)ccc21` (stereo not given)?
Shiga toxin inh: -6; Lassa entry inh: 5.6µM*; CHX counter: -7; MARV entry inh: inconclusive; FMDV antiviral: 28µM*; HCV inh: 10µM*

Results for Cc1c(C(=O)NCc2ccc3c(c2)OCCO3)sc(=O)n1Cc1ccc(S(=O)(=O)N(C)C)cc1 ?
FMDV antiviral: 14µM*

Results for CCn1cc(C(=O)Nc2ccc(C)c([N+](=O)[O-])c2)cn1 ?
Shiga toxin inh: active; Lassa entry inh: 4%; CHX counter: 10; MARV entry inh: 3%; FMDV antiviral: 37%; HCV inh: -28%

How did CN1c2ccccc2C(C)(C)C12C=Nc1c(ccc3ccccc13)O2 (stereo not given) do in these assays?
Shiga toxin inh: 99*; Lassa entry inh: 2%; CHX counter: 27*; MARV entry inh: -1%; FMDV antiviral: 3%; HCV inh: -21%

What do the screens show for `COc1cc(-c2cc(C(=O)N3CCN(c4ccccn4)CC3)c3ccccc3n2)cc(OC)c1OC`?
Shiga toxin inh: -10; Lassa entry inh: -24%; CHX counter: 1; MARV entry inh: inconclusive; FMDV antiviral: inconclusive; HCV inh: 13µM*

What do the screens show for `COc1ccccc1/C=C/C(=O)N1CCC(c2ccccc2)C1` (stereo not given)?
Shiga toxin inh: 71*; Lassa entry inh: 7%; CHX counter: 52*; MARV entry inh: inconclusive; FMDV antiviral: 25%; HCV inh: 4%

What do the screens show for `Cc1ccc(C)c(OCc2cc(C(=O)N3CC[C@H](O)C3)no2)c1`?
Shiga toxin inh: 92*; CHX counter: 34*; FMDV antiviral: 32%; HCV inh: -2%

What do the screens show for `O=C(c1cc(-c2ccccc2)nn1-c1ccccc1)N1CCN(S(=O)(=O)c2ccc(F)cc2)CC1`?
Lassa entry inh: -18%; MARV entry inh: -23%; FMDV antiviral: -6%; HCV inh: inconclusive

How did O=C1c2ccccc2C(=O)N1CCOc1ccccc1 do in these assays?
Lassa entry inh: inconclusive; MARV entry inh: inconclusive; FMDV antiviral: 8%; HCV inh: 22%
